PubChem BioAssay (NCI)
This is part of a sample that, as a whole, favours compounds with a hit. Of some 83,000 tested, about 20% had one in any assay.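 Step 1: grow cells in 96-well plates. Step 2: add test compound at a single concentration. Step 3: incubate 48 h. Step 4: record percent growth.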 Values without a mark were called inactive. Activity calls are given as the source filed them. The calls were made as follows: active = growth percent below 10; inactive = the rest.

Key:
Experiment in all cases: NCI-60 one-dose screen, 48 h (100 = growth as untreated, 0 = no growth, -100 = all killed)
Settings in all cases: 10 µM unless noted
[1] = tested on: DU-145 prostate
[2] = tested on: K-562 leukemia
[3] = tested on: MALME-3M melanoma
[4] = tested on: MDA-MB-231 breast
[5] = tested on: RXF 393 renal
[6] = tested on: SF-268 CNS
[7] = tested on: SF-295 CNS
[8] = tested on: SF-539 CNS
[9] = tested on: UACC-257 melanoma
[10] = tested on: M14 melanoma
[11] = tested on: HCT-15 colon
[12] = tested on: HT29 colon
[13] = tested on: SNB-19 CNS
[14] = tested on: U251 CNS
[15] = tested on: PC-3 prostate
[16] = tested on: SK-MEL-5 melanoma
[17] = tested on: UACC-62 melanoma
[18] = tested on: LOX IMVI melanoma
[19] = tested on: SK-MEL-28 melanoma
[20] = tested on: SNB-75 CNS

SMILES: O=C(Cc1cccc(OC(F)(F)F)c1)Nc1ccc(CCCCc2nnc(NC(=O)Cc3ccccn3)s2)nn1
- growth [1]: 86.9%
- growth [2]: 45.7%
- growth [3]: 82.8%
- growth [4]: 84.6%
- growth [5]: 52.1%
- growth [6]: 78.7%
- growth [7]: 60.6%
- growth [8]: 81.9%
- growth [9]: 92.9%
- growth [10]: 50.8%
- growth [11]: 89.6%
- growth [12]: 76.6%
- growth [13]: 84.9%
- growth [14]: 82.3%
- growth [15]: 17.5%
- growth [16]: 62.2%
- growth [17]: 63.5%
- growth [18]: 82.8%
- growth [19]: 93.8%

SMILES: CN(CCCNC(=O)CCOCCOCCOCCNC(=O)Cc1ccc2ccc3cccc4ccc1c2c34)CCCNc1cc(-c2ccc3ccccc3c2)nc2ccccc12
- growth [1]: -95.8% (active)
- growth [2]: -88.3% (active)
- growth [3]: -69.6% (active)
- growth [4]: -70.7% (active)
- growth [5]: -37.7% (active)
- growth [6]: -82.9% (active)
- growth [7]: -71.1% (active)
- growth [8]: -98.6% (active)
- growth [9]: -70% (active)
- growth [10]: -89.7% (active)
- growth [11]: -77.5% (active)
- growth [12]: -87.6% (active)
- growth [13]: -95.1% (active)
- growth [14]: -70.7% (active)
- growth [15]: -93.6% (active)
- growth [16]: -96% (active)
- growth [17]: -65.9% (active)
- growth [18]: -43.7% (active)
- growth [19]: -94% (active)

SMILES: CN1CCN(C(=O)C(C)(C)c2ccc(C(=O)Nc3cn4cc(-c5ccncc5)ccc4n3)cc2)CC1
- growth [1]: 16.1%
- growth [2]: 10.2%
- growth [3]: -11.9% (active)
- growth [4]: 21.1%
- growth [5]: -61.1% (active)
- growth [6]: 9.95% (active)
- growth [7]: 8.85% (active)
- growth [8]: -1.81% (active)
- growth [9]: 13%
- growth [10]: 13.1%
- growth [11]: 2.11% (active)
- growth [12]: 6.49% (active)
- growth [13]: 9.14% (active)
- growth [14]: 16%
- growth [15]: 25.7%
- growth [16]: -98.2% (active)
- growth [17]: -31.3% (active)
- growth [18]: -19.9% (active)
- growth [19]: 7.28% (active)

SMILES: CCOC(=O)c1nn(CC(O)c2ccccc2)c(NC(=O)Nc2cccc(F)c2)c1C (stereo unspecified)
- growth [1]: 94.4%
- growth [2]: 92.4%
- growth [3]: 100%
- growth [4]: 90%
- growth [5]: 107%
- growth [6]: 95.4%
- growth [7]: 92.2%
- growth [8]: 102%
- growth [9]: 86.8%
- growth [10]: 103%
- growth [11]: 98%
- growth [12]: 101%
- growth [13]: 97.3%
- growth [14]: 92%
- growth [15]: 92.5%
- growth [16]: 96.7%
- growth [17]: 80.8%
- growth [18]: 98.4%
- growth [19]: 113%

SMILES: N=c1c(S(=O)(=O)c2ccccc2)cc2c(=O)n3ccccc3nc2n1CC1CCCO1 (stereo unspecified)
- growth [1]: 110%
- growth [2]: 113%
- growth [3]: 118%
- growth [4]: 97.9%
- growth [5]: 113%
- growth [6]: 100%
- growth [7]: 112%
- growth [8]: 95.6%
- growth [9]: 109%
- growth [10]: 104%
- growth [11]: 119%
- growth [12]: 120%
- growth [13]: 103%
- growth [14]: 108%
- growth [15]: 95.3%
- growth [16]: 99.7%
- growth [17]: 99.8%
- growth [18]: 98.7%
- growth [19]: 108%

SMILES: C=C(c1ccc(OC)c(/C=C/C(=O)c2ccc3c(c2)OCO3)c1)c1cc(OC)c(OC)c(OC)c1
- growth [1]: 9.67% (active)
- growth [2]: 6.89% (active)
- growth [3]: 67.2%
- growth [4]: 29%
- growth [5]: 3.52% (active)
- growth [6]: 19.3%
- growth [7]: 10.7%
- growth [8]: -21.8% (active)
- growth [9]: 58.7%
- growth [10]: 11.3%
- growth [11]: -8.44% (active)
- growth [12]: 10.2%
- growth [13]: 30.9%
- growth [14]: 11%
- growth [15]: 26.5%
- growth [16]: 0.661% (active)
- growth [17]: 2.65% (active)
- growth [18]: -51.1% (active)

SMILES: O=C(/C=C/C12c3ccccc3C(c3ccccc31)C1C(=O)NC(=O)C12)c1ccc(Br)cc1 (stereo unspecified)
- growth [1]: 46.6%
- growth [2]: 21.6%
- growth [3]: 80.5%
- growth [4]: 52.6%
- growth [5]: 25.4%
- growth [6]: 60.6%
- growth [7]: 71%
- growth [8]: 77.9%
- growth [9]: 61.7%
- growth [10]: 62.6%
- growth [11]: 36.1%
- growth [12]: 20.1%
- growth [13]: 51.3%
- growth [14]: 29.2%
- growth [15]: 29.8%
- growth [16]: 67.8%
- growth [17]: 46.7%
- growth [18]: 21%
- growth [19]: 50.6%

SMILES: O=C(CCCCCNC(=O)c1cc(=O)c(O)co1)Nc1ccccc1
- growth [1]: 103%
- growth [2]: 95.2%
- growth [3]: 102%
- growth [4]: 101%
- growth [5]: 109%
- growth [6]: 91.8%
- growth [7]: 97.4%
- growth [8]: 101%
- growth [9]: 93.8%
- growth [10]: 96.3%
- growth [11]: 91.5%
- growth [12]: 106%
- growth [20]: 82.7%
- growth [14]: 89.9%
- growth [15]: 99.7%
- growth [16]: 101%
- growth [17]: 97.9%
- growth [18]: 92.7%
- growth [19]: 104%

SMILES: CCCn1cnc2c(c1=N)C(c1ccc(F)cc1)c1sc3c(F)cccc3c1O2 (stereo unspecified)
- growth [1]: 76.6%
- growth [2]: 16.9%
- growth [3]: 54.1%
- growth [4]: 63.3%
- growth [5]: 52.2%
- growth [6]: 49.6%
- growth [7]: 27.7%
- growth [8]: 32.6%
- growth [9]: 73.4%
- growth [10]: 39.3%
- growth [11]: 28%
- growth [12]: 63.6%
- growth [13]: 35.4%
- growth [14]: 30.8%
- growth [15]: 50.1%
- growth [16]: 42.2%
- growth [17]: 12.1%
- growth [18]: 43.4%
- growth [19]: 56%

SMILES: O=C1c2ccccc2C(=O)c2c1cc1c(c2[N+](=O)[O-])OCO1
- growth [1]: 17.8%
- growth [2]: 10.5%
- growth [3]: 85%
- growth [4]: 11.3%
- growth [5]: -63.5% (active)
- growth [6]: 5.31% (active)
- growth [7]: 10.6%
- growth [8]: 21.3%
- growth [9]: 82.3%
- growth [10]: 73.5%
- growth [11]: 13.7%
- growth [12]: 32.5%
- growth [13]: 21.7%
- growth [14]: -13.3% (active)
- growth [15]: -3.71% (active)
- growth [16]: 80%
- growth [17]: 15.2%
- growth [18]: 2.79% (active)
- growth [19]: 103%

SMILES: COc1ccc(C[n+]2c3ccccc3n3c4ccc(N)cc4ccc32)c(OC)c1OC
- growth [1]: 81%
- growth [2]: 42%
- growth [3]: 49.6%
- growth [4]: 75.5%
- growth [5]: 69.7%
- growth [6]: 35%
- growth [7]: 65.6%
- growth [8]: 52.2%
- growth [9]: 3.35% (active)
- growth [10]: 87.5%
- growth [11]: 101%
- growth [12]: 39.2%
- growth [20]: 61.4%
- growth [14]: 8.81% (active)
- growth [15]: 43.3%
- growth [17]: 60.1%
- growth [18]: 85.2%
- growth [19]: 64.5%

SMILES: CC(C)(C)n1cc(-c2ccnc(NCCCNS(=O)(=O)c3cccc4ccccc34)c2)c(-c2cccc(F)c2)n1
- growth [1]: 89.4%
- growth [2]: 30.8%
- growth [3]: 113%
- growth [4]: 80.6%
- growth [5]: 76.8%
- growth [6]: 85.2%
- growth [7]: 63.9%
- growth [8]: 72.4%
- growth [9]: 94.4%
- growth [10]: 73.3%
- growth [11]: 44.6%
- growth [12]: 27.6%
- growth [13]: 86.3%
- growth [14]: 65%
- growth [15]: 55.8%
- growth [16]: 74.5%
- growth [17]: 80.5%
- growth [18]: 54.7%
- growth [19]: 99.9%

SMILES: COC(=O)c1cc(Br)ccc1O
- growth [1]: 110%
- growth [2]: 111%
- growth [3]: 102%
- growth [4]: 118%
- growth [5]: 101%
- growth [6]: 105%
- growth [7]: 102%
- growth [8]: 107%
- growth [9]: 109%
- growth [10]: 105%
- growth [11]: 101%
- growth [12]: 103%
- growth [13]: 108%
- growth [14]: 102%
- growth [15]: 94.5%
- growth [16]: 95.2%
- growth [17]: 102%
- growth [18]: 94.7%
- growth [19]: 107%

SMILES: Nn1c(=O)c(=O)[nH]c2c(cnn2-c2ccccc2)c1=O
- growth [1]: 114%
- growth [2]: 96.4%
- growth [3]: 106%
- growth [4]: 105%
- growth [5]: 113%
- growth [6]: 99.7%
- growth [7]: 102%
- growth [8]: 99.8%
- growth [9]: 107%
- growth [10]: 110%
- growth [11]: 101%
- growth [12]: 110%
- growth [13]: 103%
- growth [14]: 105%
- growth [15]: 106%
- growth [16]: 101%
- growth [17]: 102%
- growth [18]: 101%
- growth [19]: 113%

SMILES: Cc1ccc(C(=O)Nc2cccc(C#Cc3cccc4[nH]nc(N)c34)c2)cc1C(F)(F)F
- growth [1]: 78.4%
- growth [2]: 6.95% (active)
- growth [3]: 6.04% (active)
- growth [4]: 55.4%
- growth [5]: 41.2%
- growth [6]: 60.8%
- growth [7]: 78.1%
- growth [8]: 8.47% (active)
- growth [9]: 68%
- growth [10]: 21.6%
- growth [11]: 48.9%
- growth [12]: 27.3%
- growth [13]: 113%
- growth [14]: 81.5%
- growth [15]: 69.8%
- growth [16]: 73.3%
- growth [17]: 41.1%
- growth [18]: 25.4%

SMILES: CC/C(Cc1ccccc1)=C(\c1ccc(OCCCN(C)C)cc1)c1ccc(OC(=O)NCc2ccccc2)cc1
- growth [1]: 73.9%
- growth [2]: -31.7% (active)
- growth [3]: 41.8%
- growth [4]: 65.2%
- growth [5]: 80%
- growth [6]: 72.4%
- growth [7]: 110%
- growth [8]: 93%
- growth [9]: 83.4%
- growth [10]: 18.8%
- growth [11]: 4.38% (active)
- growth [12]: 7.12% (active)
- growth [20]: 69.4%
- growth [14]: 35.7%
- growth [15]: 64.5%
- growth [16]: 74.4%
- growth [17]: 85%
- growth [18]: 15.5%
- growth [19]: 90%
